MITF act = activators of MITF-driven TRPM1 promoter reporter, primary screen, cell-based, SK-MEL-5, luciferase, single point; AID 588334, 2011; 0.75% of 300,000 active; activation, % at 12.5 µM; SK-MEL-5 TRPM1-promoter luciferase, 24 h; % of positive control, neutral wells = 0;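 active = mean activation of at least 80% with every replicate also reaching 80%; inconclusive = mean reaches 80% but some replicate falls short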;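 also: 0% = neutral control wells and 100% = parthenolide positive control wells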
MITF TRPM1 inh = inhibitors of MITF-dependent TRPM1 promoter reporter, primary screen, cell-based, SK-MEL-5, single point, luciferase. inhibition, % at 12.5 µM. SK-MEL-5 TRPM1 promoter luciferase, 24 h. 0.83% of 330,000 active;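 active = mean inhibition across replicates of 60% or more, whatever share of single replicates reaches that level; inconclusive = some that reach 60%, reason not given; inactive = mean inhibition across replicates below 60%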
LGR2 inh = inhibitors of bursicon-induced LGR2 CRE-luciferase signal, primary screen, cell-based, HEK293, CRE-luciferase reporter, bursicon stimulation. 0.35% of 380,000 active. AID 720647, 2013. Drosophila bursicon receptor LGR2 (rickets). bursicon-stimulated, 4 h. inhibition, % at 9.99 µM;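 active = drop in luminescence signal, shown as inhibition above about 50% in the replicate tests, limit read from the data, passing the limit was not always enough; inconclusive = probably only some replicates passing the limit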;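 also: agonist challenge used bursicon conditioned medium at about half maximal strength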
TWEAK-Fn14 inh = inhibitors of TWEAK-Fn14 signaling, primary screen, luciferase reporter cells, uHTS | inhibition, % at 10 µM | AID 1159606, 2016 | TWEAK-stimulated Fn14 reporter cells, luciferase luminescence, 8 h | 2% of 360,000 active; in the data active = inhibition above about 50%
LMP1 NFkB inh = EBV LMP1-driven NF-kappaB luciferase reporter inhibitors, primary screen, cell-based, luminescence, single point; LMP1-induced NF-kappaB luciferase reporter cells; inhibition, % at 12.5 µM; 0.69% of 350,000 active; in the data active = inhibition above about 41%; inconclusive = no clear call, values can overlap the other calls;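 also: 0% = neutral control wells and 100% = reference inhibitor control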
TROY NFkB inh = inhibitors of TROY-driven NF-kB signaling, primary screen, Q293 LMP1-TROYcd cells, NF-kB luciferase, uHTS; Q293 LMP1-TROYcd NF-kB luciferase reporter, 4 h; inhibition, % at 10 µM; 0.98% of 360,000 active; AID 1347056, 2019;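 active = compounds whose plate-normalised and pattern-corrected inhibition of the luciferase reporter signal at the single screening dose is 50% or more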
* marks the source's active call; other numbers are inactive results; ? = inconclusive; / = no result shown. Most compounds without a hit are left out; they make up all but 3% or so of the library.

SMILES	MITF act	MITF TRPM1 inh	LGR2 inh	TWEAK-Fn14 inh	LMP1 NFkB inh	TROY NFkB inh
CCN(Cc1ccc(OC)c(F)c1)C(=O)CCl	-75	75*	13	13	-14	2
C[C@H](CO)N1C[C@H](C)[C@@H](CN(C)CC2CCOCC2)Oc2ncc(C3=CCCCC3)cc2C1=O	/	/	-5	/	/	/
COc1cccc(N=c2oc3ccc(OC)cc3cc2-c2nc3ccccc3[nH]2)c1	-9	10	/	62*	-58	48
O=C(C[C@H]1CC[C@H]2[C@@H](COC[C@@H](O)CN2S(=O)(=O)c2cccc(F)c2)O1)NCc1ccc2c(c1)OCO2	/	/	-6	/	/	/
CCc1ccc(NC(=O)COC(=O)C2(c3ccc(Cl)cc3)CCCC2)cc1	-9	10	/	44	61*	37
COc1ccc(/C=C\C(=O)NCC(=O)N/N=C/c2ccc(O)cc2O)cc1	4	1	-14	0	14	6
C=CC(=O)N1C/C(=C/c2ccc(Cl)cc2)C(=O)/C(=C\c2ccc(Cl)cc2)C1	-98	98*	104*	107*	86*	85*
COc1cc(C=c2c3ccccc3n3c2cc(-c2ccccc2)[n+]3C)cc(OC)c1OC	-64	65*	7	17	7	8
CCC(=O)N(C)C[C@@H]1Oc2cc(C#CCN(C)C)ccc2S(=O)(=O)N([C@@H](C)CO)C[C@@H]1C	/	/	4	/	/	/
CCN1C(=C(C#N)C#N)C=Cc2cc(C)ccc21	3	-2	-12	-22	5	-33
CC(C)NC(=O)Nc1cccc2c1O[C@@H](CN(C)C(=O)NC1CCCCC1)[C@@H](C)CN([C@H](C)CO)C2=O	/	/	-14	/	/	/
O=C(C[C@H]1CC[C@@H](NS(=O)(=O)c2ccccc2)[C@@H](CO)O1)N1CCc2ccccc2C1	/	/	-11	/	/	/
O=C(Nc1cccc(-c2ccc(N3CCOCC3)nn2)c1)c1cccc(Cl)c1	/	/	-46	-23	-8	-21
O=C(Nc1ccc(Cc2ccncc2)cc1)C1CCC(N2C(=O)C3C4C=CC(C5CC45)C3C2=O)CC1 (centres undefined)	/	40	/	47	-13	53*
C[C@H]1CN([C@@H](C)CO)C(=O)c2cc(N(C)C)ccc2O[C@H]1CN(C)S(=O)(=O)c1ccccc1	/	/	2	/	/	/
Cc1ccc(S(=O)(=O)N(C)CC(=O)Nc2cccnc2)cc1	-5	7	1	15	0	-17
CC(C)NC(=O)N1CC2(C1)[C@H](c1ccccc1)[C@@H](CO)N2C(=O)c1ccccn1	/	/	-7	/	/	/
Cc1cnc(C(=O)Nc2ccc(C)c(S(=O)(=O)N(C)C)c2)cn1	0	-4	-6	-6	-5	-40
C[C@H](O)C#Cc1ccc2c(c1)O[C@@H](CN(C)C(=O)Nc1ccccc1)[C@@H](C)CN([C@@H](C)CO)S2(=O)=O	/	/	2	/	/	/
CCC(=O)N1[C@H](CO)[C@H](c2ccccc2)C12CN(Cc1nccs1)C2	/	/	12	/	/	/
CCSc1ccc(-c2ccc(C)cc2)nn1	75	-71	-19	-19	3	-27
Cc1nnnn1/C(=C\c1ccccc1)C(=O)OCC(=O)NC1CCCCC1	-27	28	34	57*	-4	24
CC(=O)NC(c1cccc([N+](=O)[O-])c1)c1ccc2cccnc2c1O (centres undefined)	/	44	45	29	62*	11
CCCCCn1cnc2sc(-c3ccccc3)cc2c1=O	107*	-115	/	-1	-33	9
COc1ccc(-c2ccc3c(c2)S(=O)(=O)c2cccc(C(=O)NCCOc4ccccc4Cl)c2C3=O)cc1OC	-69	69*	11	7	-80	54*
SMILES	MITF act	MITF TRPM1 inh	LGR2 inh	TWEAK-Fn14 inh	LMP1 NFkB inh	TROY NFkB inh
COCC(=O)N(C)C[C@H]1Oc2ncc(-c3ccc(C#N)cc3)cc2C(=O)N([C@H](C)CO)C[C@@H]1C	/	/	5	/	/	/
O=c1c2ccccc2nc(/C=C/c2cccc([N+](=O)[O-])c2)n1CCO	4	-4	12	4	0	3
CCC(=O)N1CC2(C1)CN(C(=O)CC)[C@@H](CO)c1[nH]c3cc(OC)ccc3c12	/	/	-8	/	/	/
COCC(=O)N(C)C[C@@H]1Oc2cc(C#CC3CCCC3)ccc2S(=O)(=O)N([C@@H](C)CO)C[C@H]1C	/	/	-15	/	/	/
O=S(=O)(c1ccccc1)c1nc(-c2ccccc2Cl)oc1NCCCN1CCOCC1	-7	6	/	4	-2	10
O=C(Nc1ccc2c(c1)CCC2)Nc1ccccc1F	108*	-104	-111	11	-53	-9
O=C(N/N=C/c1cccc2cccnc12)c1ccccc1O	-68	69*	-12	-23	5	-15
CCCn1c(C)cc(C(=O)CSc2nc3ccccc3c(=O)n2Cc2ccco2)c1C	36	-35	/	59*	-56	48
CCCNC(=O)Nc1ccc2c(c1)OC[C@H](C)N(CCC(F)(F)F)C[C@H](C)[C@H](OC)CN(C)C2=O	/	/	17	/	/	/
C=CCSc1nc2ccccc2n1C(=O)/C=C/c1ccc(OC)c(OC)c1	-38	38	43	98*	-13	15
COc1ccc(NC(=O)N(C)C[C@H]2Oc3ccc(NC(=O)C4CCCCC4)cc3C(=O)N([C@H](C)CO)C[C@H]2C)cc1	/	/	19	/	/	/
Cn1cc(C(N)=O)c2ccccc21	/	/	1	9	-4	-8
O=S(=O)(Nc1cc(Cl)ccc1-n1cncn1)c1cc(Br)ccc1Br	-19	18	18	46	13	58*
COc1cc(NC(=O)C(C)C)ccc1NC(=O)c1cc2ccccc2o1	84*	-79	-36	-24	-24	-12
Nc1ncnc(Sc2ccc(Cl)cc2)c1[N+](=O)[O-]	-2	0	/	69*	1	-7
Cc1ccc(OCCSc2nc(N)cc(N)n2)cc1	?	-74	/	-15	-30	-40
COc1ccccc1Nc1nc(-c2sc(N)nc2C)cs1	-6	1	-4	1	-6	-21
COc1ccc(S(=O)(=O)N(C)C[C@H]2Oc3cc(C#CC4CC4)ccc3S(=O)(=O)N([C@@H](C)CO)C[C@H]2C)cc1	/	/	1	/	/	/
C=CCN1CCN(C(CC(C)C)c2nnnn2CCOC)CC1 (centres undefined)	5	2	/	6	49*	-5
O=C(C1CCC1)N1CC2(C1)[C@@H](c1ccccc1)[C@H](CO)N2C(=O)c1ccccn1	/	/	-4	/	/	/
CCCN1[C@H](C(=O)NCCOC)[C@@H](CO)[C@@H]2Cn3c(ccc(-c4cccc(C(=O)N(C)C)c4)c3=O)[C@@H]21	/	/	-12	/	/	/

From PubChem BioAssay
